Results published in PubChem BioAssay (NCI).
About 83,000 compounds went through this panel and 20% of them were active in at least one assay; those are over-represented in the sample as a whole.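 Single-dose data. Exposure time 48 hours. Values below 10 considered active.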 The source made the active and inactive calls.

What was measured:
Assay in all cases: NCI-60 one-dose screen, 48 h (100 = growth as untreated, 0 = no growth, -100 = all killed)
Conditions in all cases: 10 µM unless noted
NCI-H23 lung = tested on: NCI-H23 lung
NCI-H226 lung = tested on: NCI-H226 lung
NCI-H322M lung = tested on: NCI-H322M lung
HOP-62 NSCLC = tested on: HOP-62 NSCLC
NCI-H460 lung = tested on: NCI-H460 lung
HOP-92 NSCLC = tested on: HOP-92 NSCLC
NCI-H522 lung = tested on: NCI-H522 lung
A549/ATCC NSCLC = tested on: A549/ATCC NSCLC
786-0 renal = tested on: 786-0 renal
COLO 205 colon = tested on: COLO 205 colon

Measured: growth

CCCCCCCCCCCCCCCCCCNC(=O)[C@H]1CSC(c2ccc(OC)c(F)c2)N1 (stereo not given in full)
inactive: NCI-H23 lung 36.9% | NCI-H322M lung 38.4% | HOP-92 NSCLC 37.8% | NCI-H522 lung 56.7% | A549/ATCC NSCLC 20.9% | 786-0 renal 22.8% | COLO 205 colon 102%
active: NCI-H226 lung -68% | HOP-62 NSCLC -82.9% | NCI-H460 lung -67.8%

Nc1cc(O)cc2cccnc12
inactive: NCI-H23 lung 53.1% | NCI-H226 lung 94.4% | NCI-H322M lung 104% | HOP-62 NSCLC 86.6% | NCI-H460 lung 67.6% | HOP-92 NSCLC 103% | NCI-H522 lung 50.6% | A549/ATCC NSCLC 86.3% | 786-0 renal 105% | COLO 205 colon 113%

COCCOC(=O)C1=C(C)NC(=S)NC1c1ccc2c(c1)OCO2 (stereo not given)
inactive: NCI-H23 lung 96.2% | NCI-H226 lung 90.2% | NCI-H322M lung 101% | HOP-62 NSCLC 98% | NCI-H460 lung 112% | HOP-92 NSCLC 108% | NCI-H522 lung 94.3% | A549/ATCC NSCLC 101% | 786-0 renal 107% | COLO 205 colon 117%

Cc1ccc2c(c1)C(=O)/C(=C/c1ccc(OCC(=O)c3ccccc3)cc1)O2
inactive: NCI-H23 lung 84.7% | NCI-H226 lung 69.4% | NCI-H322M lung 108% | HOP-62 NSCLC 87.5% | NCI-H460 lung 108% | HOP-92 NSCLC 66.8% | NCI-H522 lung 89.2% | A549/ATCC NSCLC 81.6% | 786-0 renal 86.8% | COLO 205 colon 107%

O=C(Nc1cccc2c1C(=O)c1cccc(Nc3cccc4c3C(=O)c3cccc(NC(=O)c5ccccc5)c3C4=O)c1C2=O)c1ccccc1
inactive: NCI-H23 lung 108% | NCI-H226 lung 102% | NCI-H322M lung 112% | HOP-62 NSCLC 104% | NCI-H460 lung 113% | HOP-92 NSCLC 90.7% | NCI-H522 lung 112% | A549/ATCC NSCLC 90.1% | 786-0 renal 117% | COLO 205 colon 117%

COc1cccc(-c2cn3c(ccc4ccccc43)n2)c1
inactive: NCI-H23 lung 49.8% | NCI-H226 lung 43.9% | NCI-H322M lung 56.4% | HOP-62 NSCLC 25.8% | NCI-H460 lung 17.8% | HOP-92 NSCLC 64.2% | NCI-H522 lung 15.9% | A549/ATCC NSCLC 55% | 786-0 renal 44.4% | COLO 205 colon 11.4%

O=[N+]([O-])c1cccc(-c2nc3sccn3c2-c2ccnc(NCCCNS(=O)(=O)c3cccc(F)c3)n2)c1
inactive: NCI-H322M lung 45.2% | HOP-62 NSCLC 13.1% | NCI-H460 lung 16.3% | HOP-92 NSCLC 46.3% | 786-0 renal 43.4%
active: NCI-H23 lung -9.68% | NCI-H226 lung -5.67% | NCI-H522 lung -8.69% | A549/ATCC NSCLC 7.27% | COLO 205 colon -2.26%

Cc1ccc(N)cc1F
inactive: NCI-H23 lung 94.6% | NCI-H226 lung 101% | NCI-H322M lung 101% | HOP-62 NSCLC 84.1% | NCI-H460 lung 108% | HOP-92 NSCLC 109% | NCI-H522 lung 88.8% | A549/ATCC NSCLC 99.8% | 786-0 renal 92.9% | COLO 205 colon 168%

CC(=O)N1CC(Nc2ccc(OC(F)(F)F)cc2)=CC1=O
inactive: NCI-H23 lung 56.8% | NCI-H226 lung 67.5% | NCI-H322M lung 43.3% | HOP-62 NSCLC 30.2% | NCI-H460 lung 20.6% | HOP-92 NSCLC 50% | NCI-H522 lung 29.3% | A549/ATCC NSCLC 38.9% | 786-0 renal 53.6%
active: COLO 205 colon 4.8%

Nc1cc2ccncc2c2ccccc12
inactive: NCI-H23 lung 67.7% | NCI-H226 lung 44% | NCI-H322M lung 61.7% | HOP-62 NSCLC 79.6% | NCI-H460 lung 58.2% | HOP-92 NSCLC 73.9% | NCI-H522 lung 98.4% | A549/ATCC NSCLC 89.4% | 786-0 renal 78.1% | COLO 205 colon 61.6%

CCOC(=O)CC(C)=N
inactive: NCI-H23 lung 118% | NCI-H226 lung 106% | NCI-H322M lung 121% | HOP-62 NSCLC 107% | NCI-H460 lung 109% | HOP-92 NSCLC 99.4% | NCI-H522 lung 92% | A549/ATCC NSCLC 101% | 786-0 renal 103% | COLO 205 colon 108%

CC/C=C\C[C@H](F)C/C=C1/C(=O)C=C[C@@H]1C/C=C\CCCC(=O)O
inactive: NCI-H23 lung 62.7% | NCI-H226 lung 104% | NCI-H322M lung 93.6% | HOP-62 NSCLC 111% | NCI-H460 lung 50.6% | HOP-92 NSCLC 109% | NCI-H522 lung 31% | A549/ATCC NSCLC 68.3% | 786-0 renal 82.4% | COLO 205 colon 48.5%

C=C1CCC2C3(C)COC(C)(C)OC3CCC2(C)C1C/C=C1/C(=O)OCC1OC(C)=O (stereo not given)
active: NCI-H522 lung -88.7% | COLO 205 colon -0.595%
inactive: NCI-H23 lung 50.4% | NCI-H226 lung 50.3% | NCI-H322M lung 100% | HOP-62 NSCLC 112% | NCI-H460 lung 95.4% | HOP-92 NSCLC 123% | A549/ATCC NSCLC 61.7% | 786-0 renal 48.5%
